According to PubChem BioAssay AID1851 (National Center for Advancing Translational Sciences (NCATS), 2009):
Screen size: about 16,000 compounds; about 5,800 (36%) were called active. Inconclusive results (about 23%) are left out. The list shows a part of the results. A number with no mark means an inactive call. The call rests on the fitted dose curve; in most records, active means well fitted curve in the direction sought with a large enough effect; inconclusive means small, poorly fitted or top-dose-only effect, or effect the other way; inactive means no such curve, though single readings can be large or run the other way.
On the % scale 0 is the no-effect control and ±100 the full control effect.

These compounds were tested against Cytochrome P450 2C19 (Homo sapiens) (UniProt P33261) (assay: Cytochrome panel assay with activity outcomes). Conditions: recombinant CYP, pro-luciferin dealkylation, luminescence, p450-cyp2c19; series mostly up to 57.1 µM; activity, negative = inhibition: at the top concentration.
Chain of Cytochrome P450 2C19 (Homo sapiens) (P33261 whole entry, looked up): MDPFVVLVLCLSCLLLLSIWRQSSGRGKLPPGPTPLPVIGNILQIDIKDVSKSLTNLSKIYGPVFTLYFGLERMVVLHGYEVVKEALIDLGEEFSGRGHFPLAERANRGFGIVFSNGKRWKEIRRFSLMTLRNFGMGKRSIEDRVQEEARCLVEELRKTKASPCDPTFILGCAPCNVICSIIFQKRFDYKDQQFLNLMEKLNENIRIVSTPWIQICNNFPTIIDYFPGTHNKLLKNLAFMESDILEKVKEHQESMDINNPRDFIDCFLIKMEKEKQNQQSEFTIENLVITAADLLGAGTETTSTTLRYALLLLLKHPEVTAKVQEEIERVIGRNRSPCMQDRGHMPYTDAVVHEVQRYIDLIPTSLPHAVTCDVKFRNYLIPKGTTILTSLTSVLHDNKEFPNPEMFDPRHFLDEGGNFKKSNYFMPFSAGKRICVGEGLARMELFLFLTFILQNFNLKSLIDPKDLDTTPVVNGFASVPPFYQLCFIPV
In the case of `Cn1cccc1C(=O)N1CCC2(CC1)CN(C(=O)Nc1ccccc1)C2`, the “activity, negative = inhibition” value is reported as -10.7%.
`N[C@@H](Cc1[nH]nc2ccccc12)C(=O)O` was tested, and the “activity, negative = inhibition” value was 2.15% [at 11.4 µM].
For `COc1ccc2[nH]cc(CCNc3ncncc3-c3cccnc3)c2c1`, the AC50 was 3.16 µM (active).
For `CN1CCc2c(sc3c2c(=O)n(-c2ccccc2)c2nncn32)C1`, the “activity, negative = inhibition” value was -9.84%.
`COc1cc(OC)c(C2N(c3cc(C)on3)C(=O)C3CCCN32)cc1OC` (centres undefined) was tested, and the “activity, negative = inhibition” value was -29%.
For `CC(=O)N(/N=C1\Sc2ccccc2C1=O)c1ccccc1C`, the AC50 was 4.47 µM (active).
`O=C(Nc1ccc2c(c1)OCCO2)c1cccc2nc3ccccc3nc12` was tested, and the AC50 was 4.47 µM (active).
In the case of `O=C(Nc1ccc(C(=O)Nc2ccc(C(=O)Nc3ccc(S(=O)(=O)O)c4cc(S(=O)(=O)O)cc(S(=O)(=O)O)c34)cc2)cc1)Nc1ccc(C(=O)Nc2ccc(C(=O)Nc3ccc(S(=O)(=O)O)c4cc(S(=O)(=O)O)cc(S(=O)(=O)O)c34)cc2)cc1`, the “activity, negative = inhibition” value is reported as -38.1%.
For `COc1cccc(-c2nccc(NCc3cccc(C)c3)n2)c1`, the AC50 was 6.31 µM (active).
With `O=C(Nc1cccc(C(F)(F)F)c1)c1ccc(Cn2cc(Br)cn2)o1` the AC50 was 2.24 µM (active).
Compound `CC(C)(N=NC(C)(C)C1=NCCN1)C1=NCCN1` has an activity, negative = inhibition of 30.5% [at 11.4 µM].
Work on `CN[C@@H]1[C@H](O[C@@H]2O[C@H](CO)[C@@H](N)[C@H](O)[C@@H]2O)O[C@H]2C[C@@H](N)[C@@H](O[C@H]3[C@@H](O)[C@H](O)[C@H](N)C[C@@H]3N)O[C@H]2[C@H]1O` yielded an activity, negative = inhibition of -36.8% [at 25.6 µM].
In the case of `COC(=O)[C@@H]1CC[C@H](C)[C@@H](c2ccc(C)cc2)N1C(=O)c1ccc(/C=N\OC[C@@H]2O[C@H](c3ccccc3)C=C[C@@H]2Oc2ccc(OC)cc2)cc1`, the AC50 is reported as 0.0501 µM (active).
With `O=C(c1cccc(F)c1)N1CCC2(CCCN(c3cccc(-c4ccccc4)c3)C2)CC1` the AC50 was 7.94 µM (active).
`C[C@H](CN(C)C)C(=O)c1ccccc1C(=O)O` gave an activity, negative = inhibition of 12.3% [at 11.4 µM].
With `O=C(CN1CCN(S(=O)(=O)c2ccc(Cl)cc2)CC1)Nc1ccc2c(c1)OCO2` the AC50 was 2.82 µM (active).
For `CCc1ccc(NC(=O)c2cc(C(C)C)on2)cc1`, the “activity, negative = inhibition” value was -13.3%.
`COc1ccccc1NC(=O)C(C/C=C(\C)Cl)C(C)=O` (centres undefined) was tested, and the AC50 was 3.55 µM (active).
With `O=C(CSc1nnc(CNc2ccc(F)cc2)o1)OC1CCCCC1` the AC50 was 11.2 µM (active).
In the case of `CCOC(=O)CSc1ncc(OC)c(Sc2ccc(Cl)cc2)n1`, the AC50 is reported as 1.78 µM (active).
For `COc1ccc(CNc2ccnc(-c3cccc(C#N)c3)n2)c(OC)c1`, the AC50 was 3.98 µM (active).
`Cc1ccc(C)c(-c2nn(-c3cc(N4CCN(CCO)CC4)ccc3[N+](=O)[O-])c(=O)c3ccccc23)c1` was tested, and the “activity, negative = inhibition” value was -101%.
With `COc1ccc(CN(C(=O)Cc2cccs2)C(C(=O)NC2CCCC2)c2ccncc2)cc1` (centres undefined) the AC50 was 1.78 µM (active).
`CC[C@@H]1OC(=O)[C@H](C)[C@H](O[C@@H]2C[C@](C)(OC)[C@H](O)[C@H](C)O2)[C@H](C)[C@H](O[C@@H]2O[C@@H](C)C[C@@H](N(C)C)[C@@H]2O)[C@](C)(O)C[C@H](C)C(=NOCOCCOC)[C@H](C)[C@H](O)[C@]1(C)O` showed an activity, negative = inhibition of -2.54% [at 25.6 µM].
In the case of `CC(C)C(NC(=O)OCc1ccccc1)C(=O)O` (centres undefined), the “activity, negative = inhibition” value is reported as -12.5%.
In the case of `O=C(Cc1ccc(Cl)cc1)NNC(=O)Nc1cccc2ccccc12`, the “activity, negative = inhibition” value is reported as -29.4%.
`CC1CCCC(C)N1CCNC(=O)Cn1nc(-c2ccccc2)ccc1=O` (centres undefined) was tested, and the “activity, negative = inhibition” value was -25.2%.
For `Cc1nc(Cl)c(C#N)cc1-c1ccccc1`, the AC50 was 5.62 µM (active).
In the case of `Cc1nc(N2CCOCC2)nc(N2CCN(c3ccccc3)CC2)c1[N+](=O)[O-]`, the AC50 is reported as 2.24 µM (active).
For `Cc1cc(C)c[n+](CC(=O)c2cc3ccccc3oc2=O)c1`, the “activity, negative = inhibition” value was 4.16%.
For `CN=C(NC#N)Nc1ccc(C2=NNC(=O)C[C@@H]2C)cc1`, the AC50 was “inactive”.
`C[C@H]1CN(S(=O)(=O)c2cccc3cnccc23)CCN1` was tested, and the “activity, negative = inhibition” value was -17.5%.
`COCCNc1ccnc(-c2ccccc2CN(C)C)n1` was tested, and the “activity, negative = inhibition” value was 13.3%.
With `CC(C)OC(=O)c1cc2c(OC[C@@H](O)CNC(C)(C)C)cccc2[nH]1` the “activity, negative = inhibition” value was -10.6%.
`Cc1cc(C)n(-c2cc(N3CCN(C(=O)c4ccc(C(C)(C)C)cc4)CC3)ccc2[N+](=O)[O-])n1` was tested, and the AC50 was 2.82 µM (active).
For `CC1=CC=CN2CC(O)CN=C12` (centres undefined), the “activity, negative = inhibition” value was 28.9%.
In the case of `Cn1c(=O)c2cc(S(=O)(=O)NCCC(=O)Nc3ccc(Cl)cc3)ccc2n(C)c1=O`, the “activity, negative = inhibition” value is reported as -26.7%.
With `Cc1ccc2c(c1)NCC(C(=O)NC1CCCCC1)O2` (centres undefined) the AC50 was 3.55 µM (active).
`COC(=O)c1cc(Br)c(=O)n(CCc2ccc(O)cc2)c1` was tested, and the AC50 was 3.55 µM (active).
`O=C(NC(N1CCCC1)C(Cl)(Cl)Cl)c1ccccc1` (centres undefined) was tested, and the AC50 was 7.94 µM (active).
For `O=C(O)c1cc2ccccc2c(Cc2cc3ccccc3c(C(=O)O)c2O)c1O` (tested in a mixture with another compound), the activity, negative = inhibition was -22.9% [at 25.6 µM].
In the case of `CC1CC2=C(NC(=S)NC2c2ccc(F)cc2)/C(=C/c2ccc(F)cc2)C1` (centres undefined), the AC50 is reported as 3.55 µM (active).
`Cc1noc(C)c1-c1nccc(NCc2cccnc2)n1` was tested, and the AC50 was 25.1 µM (active).
In the case of `Cn1cc(-c2nc3cnc(N4CCOCC4)nc3n(CCC#N)c2=O)c2ccccc21`, the “activity, negative = inhibition” value is reported as -40.9%.
`O=C(N=NC(=O)c1ccc2c(O)n(C3CCCCC3)c(O)c2c1)c1cccnc1` was tested, and the “activity, negative = inhibition” value was -21.3%.
In the case of `O=C(c1ccc2c(c1)OCCO2)C1CCN(S(=O)(=O)c2ccccc2F)CC1`, the AC50 is reported as 3.16 µM (active).
With `C[C@@H]1CC[C@H]2C(=O)N3[C@@H](CC[C@@H](C)[C@@H]3c3ccc(Br)cc3)C(=O)N2[C@@H]1c1ccc(Br)cc1` the activity, negative = inhibition was -27.6% [at 11.4 µM].
For `CCOc1cc(/C=C2/NC(=O)N(CC(=O)Nc3cccc(C)c3)C2=O)ccc1OC`, the “activity, negative = inhibition” value was 27.2%.
In the case of `Fc1ccc(-c2cn3cc(C(F)(F)F)cc(Cl)c3n2)cc1`, the AC50 is reported as 10 µM (active).
For `Cc1cc2nc(SCCOC(=O)Nc3ccc(Cl)cc3)nc(C)c2cc1C`, the AC50 was 0.794 µM (active).
In the case of `CC(C)=NOC[C@@H](O)COCc1ccco1`, the “activity, negative = inhibition” value is reported as -10.6% [at 11.4 µM].
`CC(=O)O[C@]1(C(C)=O)CC[C@@H]2[C@@H]3C=C(C)C4=CC(=O)CC[C@@]4(C)[C@H]3CC[C@]21C` gave an activity, negative = inhibition of -8.41% [at 25.6 µM].
In the case of `CCN(CC)CC[n+]1ccc2c(C)c3[nH]c4ccc(O)cc4c3c(C)c2c1`, the “activity, negative = inhibition” value is reported as 42.4% [at 11.4 µM].
For `COc1ccc(OC)c(Nc2nc(-c3sc(NC(=O)c4ccccc4)nc3C)cs2)c1`, the AC50 was 6.31 µM (active).
In the case of `Cc1cc(C)n2nc(-c3sccc3-n3cccc3)cc2n1`, the AC50 is reported as 7.08 µM (active).
`Cc1ccc(NCCC(=O)c2ccc(Cl)cc2)cc1C` was tested, and the AC50 was 1.26 µM (active).
For `c1cncc(-c2cncnc2NC2CCNCC2)c1`, the AC50 was “inactive”.
With `O=C(Cc1ccccc1)N/N=C\c1ccc(Br)o1` the AC50 was 10 µM (active).
For `O=C(COc1ccccc1-c1ccccc1)N/N=C/c1cccc2ccccc12`, the AC50 was 2.24 µM (active).
For `Cc1cccc2cc(=O)[nH]c(C)c12`, the “activity, negative = inhibition” value was -20%.
For `Cc1ccc2c(c1)/C(=N/OC(=O)c1ccc(F)cc1)CCS2`, the “activity, negative = inhibition” value was -3.53%.
With `O=c1c(-c2cccc(F)c2)nc2cncnc2n1-c1ccccc1` the AC50 was 15.8 µM (active).
With `CCOC(=O)[C@]1(CC(=O)O)CCCC1=O` the activity, negative = inhibition was 5.42% [at 11.4 µM].
With `COc1ccc(Oc2ncc3nc(-c4ccc(F)cc4)c(=O)n(Cc4cccs4)c3n2)cc1` the “activity, negative = inhibition” value was -32%.
With `COC(=O)C/C=C\[C@@H](C)[C@@H](/C=N\OC[C@@H]1O[C@H](c2ccccc2)C=C[C@@H]1Oc1ccc(OC)cc1)OC` the AC50 was 1.58 µM (active).
With `COc1ccc([C@@H]2CC(=O)c3c(O)cc(O)cc3O2)cc1O` the AC50 was 5.01 µM (active).
For `C[N+](C)(C)CCO`, the “activity, negative = inhibition” value was -4.75%.
With `COc1ccc2c(c1)OC1=C(C(=O)CCC1)C2C1=C(O)CCCC1=O` (centres undefined) the AC50 was 15.8 µM (active).
For `O=C(CCNc1cccc(Cl)c1)c1cccs1`, the AC50 was 3.98 µM (active).
In the case of `CN(Cc1ccco1)c1ncnc2ccc(-c3cccc(NS(C)(=O)=O)c3)cc12`, the AC50 is reported as 7.94 µM (active).
`CC(C)Cn1c(=O)n(C)c(=O)c2[nH]cnc21` was tested, and the “activity, negative = inhibition” value was 33%.
In the case of `Cc1ccccc1-c1cc(NCc2cccnc2)ncn1`, the AC50 is reported as 10 µM (active).
With `CCOc1cc(C2CC(=O)c3c(ccc4ccccc34)N2)ccc1O` (centres undefined) the AC50 was 5.01 µM (active).
For `O=c1c(C=Nc2cccc(C(F)(F)F)c2)c[nH]n1-c1cccc(Cl)n1`, the “activity, negative = inhibition” value was -14.3%.
In the case of `COc1ccc(CCNC(=O)c2ccccc2NC(=O)c2ccco2)cc1OC`, the AC50 is reported as 11.2 µM (active).
`COc1ccc(-n2c(=O)c(-c3cccs3)nc3cnc(N4CCN(C)CC4)nc32)cc1` was tested, and the “activity, negative = inhibition” value was -21.9%.
`O=C(NCc1ccc2c(c1)OCO2)C1CC(c2cccc(Br)c2)=NO1` (centres undefined) was tested, and the AC50 was 11.2 µM (active).
`Cc1cccc(NC(=S)N2CCC(N(C)CC3CCCO3)CC2)c1C` (centres undefined) was tested, and the “activity, negative = inhibition” value was -10.8%.
For `COc1ccc(NC(=O)N2CC3(CCN(C(=O)c4ccc(OC)cc4)CC3)C2)cc1`, the “activity, negative = inhibition” value was 5.03%.
With `COc1ccccc1CNc1ncnc2ccc(-c3ccccc3OC)cc12` the AC50 was 3.16 µM (active).
`NC(=S)c1ccc[n+]([C@@H]2O[C@@H](COP(=O)([O-])OP(=O)(O)OC[C@@H]3O[C@@H](n4cnc5c(N)ncnc54)[C@@H](OP(=O)(O)O)[C@H]3O)[C@@H](O)[C@H]2O)c1` was tested, and the “activity, negative = inhibition” value was -13%.
In the case of `O=C1OC2CC3CC1CC(O)(C3)C2` (centres undefined), the “activity, negative = inhibition” value is reported as -19.6%.
For `CCOC(=O)CNC(=O)c1cccnc1`, the “activity, negative = inhibition” value was -3.68%.
`COc1ccccc1CN1CCC2(CCNCC2)CC1` was tested, and the AC50 was “inactive”.
With `CCSc1nnc2n(N)c(=O)c3ccccc3n12` the “activity, negative = inhibition” value was -68.5%.
With `C[C@@H](N=C(N)N)C(=O)O` the “activity, negative = inhibition” value was 36.5% [at 11.4 µM].
With `CCOC(=O)c1[nH]c2ccc(OC)cc2c1NC(=O)c1ccc2c(c1)OCO2` the AC50 was 7.08 µM (active).
`CC(C)NC(=O)N1CC[C@@]2(CCCN(C(=O)c3csnn3)C2)C1` was tested, and the “activity, negative = inhibition” value was 26.7%.
In the case of `Cc1nc2cnc(Oc3ccccc3)nc2n(-c2ccccc2)c1=O`, the “activity, negative = inhibition” value is reported as -27.5%.
`CN1CCN(CN2C(=O)C3C4C=CC(C3C2=O)C2C3C(=O)N(CN5CCN(C)CC5)C(=O)C3C42)CC1` (centres undefined) showed an activity, negative = inhibition of 27.4% [at 11.4 µM].
`Cn1c(=N)c(S(=O)(=O)c2ccc(F)cc2)cc2c(=O)n3ccccc3nc21` was tested, and the AC50 was 11.2 µM (active).
With `Cc1cccc(Nc2ccccc2C(=O)OCC(=O)NCc2ccco2)c1C` the AC50 was 5.01 µM (active).
For `O=C(NC(=S)Nc1cccc(Cl)c1N1CCCCC1)c1ccco1`, the AC50 was 6.31 µM (active).
For `O=S(=O)(c1ccccc1)N1CCC[C@@]2(CCN(C(c3ccccc3)c3ccccc3)C2)C1`, the “activity, negative = inhibition” value was -11.9%.
In the case of `COc1ccc2oc(-c3ccc(C)c(NC(=O)CSc4ccc(Cl)cc4)c3)nc2c1`, the AC50 is reported as 0.562 µM (active).
`N#C/C(=C\c1cc(Cl)cc(Cl)c1O)C(=O)NC1CCCCC1` was tested, and the AC50 was 15.8 µM (active).
With `O=C(c1cc(C(F)(F)F)cc(C(F)(F)F)c1)N1CCC2(CC1)CN(c1ccncc1)C2` the “activity, negative = inhibition” value was -19.3%.
In the case of `Cn1c(SCC(=O)c2ccc3c(c2)Cc2ccccc2-3)nnc1-c1ccccc1`, the AC50 is reported as 28.2 µM (active).
For `CCOc1ccc(-c2nn(-c3ccccc3)cc2/C=C(\C#N)S(=O)(=O)c2ccccc2)cc1C`, the “activity, negative = inhibition” value was -13.4%.
With `COc1ccc(CNC(=O)Nc2cccs2)cc1OC` the AC50 was 5.62 µM (active).
Compound `O=C(Nc1ccc(Nc2ccc3c(c2)C(=O)c2ccccc2C3=O)c2c1C(=O)c1ccccc1C2=O)c1ccccc1` has an activity, negative = inhibition of -23.9% [at 11.4 µM].
For `COCC(=O)N1CCC2(CCCN(C(=O)Nc3cccc(C#N)c3)C2)CC1`, the “activity, negative = inhibition” value was 16.8%.
`COc1cccc(-c2cc(NCc3ccccc3OC)ncn2)c1` was tested, and the AC50 was 7.94 µM (active).
With `COc1ccc(/C=C(/C(=O)Nc2ccccc2C(=O)NC(C)C)c2ccccc2)cc1` the AC50 was 15.8 µM (active).
